Screening results from PubChem.
Most compounds without a hit are left out; they make up all but 3.6% or so of the library.
BoNT A protease: inhibitors of Botulinum neurotoxin A light chain protease; 0.17% of 360,000 active; AID 588499; multiplex microsphere protease substrate cleavage, flow cytometry; inhibition, % at 10 µM; also: plate controls were buffer without enzyme for full effect and enzyme alone for no effect
MazF activator: MazEF (E. coli) toxin RNase activation. activation, % at 20 µM. AID 504720. 0.32% of 350,000 active. FAM/BHQ RNA-DNA oligo cleavage fluorescence, 5 h. P0AE70; in the data active = activation above about 50%
Target sequence (P0AE70 whole entry, looked up): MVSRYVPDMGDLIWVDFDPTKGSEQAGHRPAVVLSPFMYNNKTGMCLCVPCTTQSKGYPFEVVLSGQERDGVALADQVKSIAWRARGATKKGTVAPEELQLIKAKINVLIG
BoNT-F LC inh: blocks Botulinum neurotoxin F light chain protease; 0.22% of 360,000 active; inhibition, % at 10 µM; Multiplex microsphere protease cleavage assay, flow cytometry; in the data active = inhibition above about 35%, passing the limit was not always enough; inconclusive = no clear call, values can overlap the other calls; also: plate controls were buffer without enzyme for full effect and enzyme alone for no effect
Autofluor counter: flagged as autofluorescent in microsphere protease counterscreen. 3.1% of 360,000 active. compound autofluorescence counterscreen, microsphere flow cytometry; hits give high values. AID 624483. fluorescence intensity (no concentration beside the values); in the data active = fluorescence intensity above about 16000; inconclusive = no clear call, values can overlap the other calls
Anthrax LF inh2: blocks Bacillus anthracis lethal factor protease | P15917 | multiplex microsphere protease cleavage assay, LF | inhibition, % at 10 µM | 0.12% of 360,000 active | AID 588501; also: plate controls were buffer without enzyme for full effect and enzyme alone for no effect
Starred values were filed as active, the others as inactive; ? = inconclusive; nt = no result given. Rule as the data show it, unless noted: active = inhibition above about 30%; inconclusive = no clear call, values can overlap the other calls; inactive = below that.

SMILES | BoNT A protease | MazF activator | BoNT-F LC inh | Autofluor counter | Anthrax LF inh2
O=C(CSc1ncnc2nc[nH]c12)NCCc1ccccc1 | -1 | 6 | 4 | 3124 | -7
COc1cc(Br)c(C(C)NC(=O)c2ccccc2)cc1OC (stereo not given) | -2 | 7 | -4 | 21305* | -2
Cc1ccc(/C=N/NC(=O)c2ccco2)s1 | -3 | -1 | -4 | 25160* | -1
CC(C)OCCCNC(=O)c1cccs1 | -1 | 1 | 1 | 22575* | 0
COc1ccc(CN2CCN(C(=O)c3ccc(S(=O)(=O)NCc4ccco4)cc3)CC2)cc1 | 6 | -5 | 13 | 4061 | 4
CCn1c(CSc2nc(C)cc(C)n2)nnc1SCC(=O)Nc1nc(-c2ccccc2)cs1 | 1 | 9 | 0 | 16261* | -2
CC1CN1c1cc2c(c3c1ccn3C)C1CCC2C1 (stereo not given) | 0 | nt | -14 | 5654 | -11
O=C(Nc1ccccc1F)NC1CCN(Cc2nnnn2Cc2ccc(F)cc2)CC1 | 0 | 0 | -2 | 23538* | 1
COc1cc2c(cc1OC)-c1cc(NC3CCCC3)nc(=O)n1CC2 | ? | 8 | 1 | 22438* | -4
Cc1ccc2cc(CN(Cc3nnnn3C3CCCC3)C3CCCCC3)c(=O)[nH]c2c1C | 3 | 2 | 26 | 5570 | 2
CCC(C)n1nnc2c(=O)oc3ccccc3c21 (stereo not given) | 0 | 0 | -1 | 23717* | 0
Cc1cccc(CSCc2ccc(C(=O)NC(C)C)o2)c1 | 3 | 5 | 10 | 3559 | -2
CC(=O)Nc1cncc(-c2cccc(N(C)C)c2)n1 | 0 | nt | 0 | 3622 | -3
CCNC(=O)c1c(C)[nH]c(C(=O)OCC)c1C | -6 | -4 | -7 | 24505* | -2
COc1ccc(NC(=O)CN2CCN(CC(=O)Nc3ccccc3Cl)CC2)c(OC)c1 | 4 | -2 | 1 | 22552* | -1
N=c1n(CC(=O)c2ccc([N+](=O)[O-])cc2)c2ccccc2n1Cc1ccccc1Cl | 9 | 9 | 6 | 2021 | 3
O=C1CC(=O)C(n2cncn2)C(c2cccc(Cl)c2)C1 (stereo not given) | 4 | -10 | 8 | 21751* | -1
O=S(=O)(c1ccc2ccccc2c1)N1CCC(c2nc(-c3ccncc3)no2)CC1 | 0 | 0 | 2 | 8832 | -2
CCCCOc1ccc(/C(O)=C(\C#N)c2nc3ccccc3[nH]2)cc1 | -1 | 6 | 42* | 3997 | 17
N#C/C(=C/c1ccc(N2CCOCC2)o1)c1nc2ccccc2[nH]1 | -5 | 428* | 126* | 11009 | -1
CC(C)Nc1nc(NC(C)C)nc(C(N)=O)n1 | 0 | 6 | -4 | 16247* | 0
Cc1cccc(C)c1N(CC(=O)NCc1ccc(F)cc1)C(=O)c1csnn1 | -1 | 0 | 0 | 4453 | -2
O=C(N/N=C/c1ccc(Cl)cc1Cl)c1cccc(F)c1 | 0 | 9 | 1 | 22364* | -1
Cc1cc(NC(=O)CCC(=O)N(c2ccccc2)C(C(=O)NC2CCCC2)c2ccccc2C)no1 (stereo not given) | 2 | 5 | 0 | 5403 | 0
Cc1c(Cl)cccc1NC(=O)CSc1nnc(CCNC(=O)OC(C)(C)C)o1 | 2 | 6 | 4 | 22523* | -1
SMILES | BoNT A protease | MazF activator | BoNT-F LC inh | Autofluor counter | Anthrax LF inh2
Cn1nnc2sc3c(c2c1=O)CCCC3 | -2 | -2 | -5 | 23005* | -1
C=CCN1C(=O)CSc2ccc(C(=O)N3CCC4(CC3)OCCO4)cc21 | -5 | 4 | -8 | 17917* | -3
CC(C)C(=O)Nc1ccc2c(c1)nc1n2CCSC1 | 1 | 5 | 7 | 16136* | -1
CCOc1ccc(NS(=O)(=O)c2ccc(NS(=O)(=O)c3ccccc3)cc2)cc1 | -1 | -5 | -10 | 8285 | 2
Cc1nnc(Sc2c(N)n(C)c(=O)n(C)c2=O)s1 | 0 | -9 | -3 | 20250* | -7
Cc1nn(Cc2ccccc2)c(C)c1NC(=O)c1cc(-c2ccc3c(c2)OCO3)on1 | ? | -19 | -2 | 16514* | 1
COc1ccccc1Nc1nnc(C)c(=O)[nH]1 | -1 | 0 | -2 | 16456* | -1
CN(C)c1ccc(NC(=O)CSc2nnc(-c3cccs3)n2Cc2ccco2)cc1 | ? | -3 | -4 | 22600* | -7
CCc1c(C)sc(NC(=O)Cn2nc(C(F)(F)F)c3c2CCCC3)c1C#N | 2 | 3 | 3 | 22610* | 1
CCC(C)[C@H](NS(=O)(=O)c1ccc(C)cc1)C(=O)N1CCC(C(=O)N[C@@H](Cc2ccccc2)C(=O)O)CC1 (stereo not given in full) | -1 | 11 | 4 | 4434 | -2
O=C(NC(CC(=O)N1CCCC(C(F)(F)F)C1)c1ccccc1)c1ccccc1Cl (stereo not given) | -1 | -7 | -1 | 5746 | -1
O=C(Nc1nc2ccccc2s1)c1cccc(S(=O)(=O)N2CCc3ccccc32)c1 | -1 | -9 | -7 | 5120 | -6
COc1ccc(NS(=O)(=O)c2cccs2)c(OC)c1 | 0 | -9 | -6 | 2362 | -2
C=CCn1c(Cc2cccs2)nnc1SCC(=O)Nc1cccc(OC)c1 | 1 | -6 | 1 | 16319* | -2
COc1ccc(CCN2C(=O)N[C@@H](C(C)C)C2=O)cc1 | 3 | 1 | 8 | 3798 | 13
O=C(COC(=O)c1n[nH]c2ccccc12)NC(=O)NC12CC3CC(CC(C3)C1)C2 | ? | -13 | 2 | 19573* | -2
COc1ccc(C(C(=O)NC(C)(C)C)N(C(=O)CCC(=O)Nc2cc(C)on2)c2ccccc2F)cc1 (stereo not given) | 0 | 5 | 2 | 6053 | -1
COc1ccc2oc(=O)c(-c3nc(C)cs3)cc2c1 | ? | 1 | 12 | 20394* | 7
O=C(Cn1cc(COc2ccc(Cl)c(Cl)c2)nn1)NS(=O)(=O)c1ccccc1C(F)(F)F | 0 | nt | -10 | 4019 | 1
CCCNC(=O)c1cc(SC)ccc1Cl | 8 | 7 | 7 | 20823* | -9
COc1ccc(N/C=C2/CCCCC2=O)cc1 | 0 | 0 | -4 | 21936* | -1
CC1(C(=O)O)CCCN(C(=O)c2cccnc2Oc2ccccc2)C1 (stereo not given) | 0 | nt | -1 | 3004 | -9
CN(C)/C(CN1CCN(C=O)CC1)=C1\N=C(c2ccccc2)OC1=O | 1 | 4 | 1 | 23334* | 2
CCOC(=O)c1sc(NC(=O)CSc2nc3c(cc2C#N)CCCCCC3)c(C#N)c1C | ? | 35 | -9 | 17520* | -1
CN(C)C(=O)N1CCC(C(=O)NCc2ccccc2)CC1 | 1 | -1 | 4 | 6437 | 0
O=C1NC(=O)C(c2ccccc2)(C2CCCC2)N1 (stereo not given) | 0 | 8 | -2 | 3233 | 2
CCCNNC(=O)C(O)(c1ccccc1)c1ccccc1 | 1 | 0 | 4 | 2061 | 2
O=C(Oc1cccc(N2C(=O)CCC2=O)c1)C1CC(=O)N(c2ccc(Br)cc2)C1 (stereo not given) | 2 | 2 | -7 | 6539 | 5
Cc1cccc(OCC(=O)NNC(=O)c2ccc3nc[nH]c3c2)c1 | 0 | 2 | -2 | 3776 | 1
